Screening results deposited in PubChem by several laboratories.
SENP6 inh: inhibitors of human SENP6 protease; Recombinant SENP6 catalytic domain, aminoluciferin luminescence; Q9GZR1; hit rate 1.8% among 330,000; inhibition, % at 10 µM;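 active means inhibition above about 50% at the single tested dose, limit read from the data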;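 further: plate controls were DMSO wells with enzyme for no effect and DMSO wells lacking enzyme for full effect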
SENP7 inh: inhibitors of human SENP7 protease | hit rate 1.5% among 330,000 | inhibition, % at 5 µM | Q9BQF6 | recombinant SENP7, Z-RLRGG-aminoluciferin luminescence, 40 min | AID 434973;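 active means inhibition above about 50% at the single test dose, limit read from the data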;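 further: plate controls were DMSO with enzyme for no effect and no enzyme buffer wells for full effect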
Target sequence (Q9BQF6 706-1050 limits assumed): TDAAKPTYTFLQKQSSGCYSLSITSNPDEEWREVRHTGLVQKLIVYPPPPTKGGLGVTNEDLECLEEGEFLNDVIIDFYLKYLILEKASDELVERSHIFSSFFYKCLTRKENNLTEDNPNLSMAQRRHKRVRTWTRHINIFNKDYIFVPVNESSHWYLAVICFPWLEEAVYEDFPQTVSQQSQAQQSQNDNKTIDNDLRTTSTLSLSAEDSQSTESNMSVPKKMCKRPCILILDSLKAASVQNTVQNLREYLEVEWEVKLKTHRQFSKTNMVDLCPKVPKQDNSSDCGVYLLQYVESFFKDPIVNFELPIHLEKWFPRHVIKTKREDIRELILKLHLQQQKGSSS
Platelet DG rel: modulates dense granule release in human platelets. human platelet-rich plasma, SFLLRN dense granule ATP release, luminescence. inhibition, %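 (compounds screened at 7.5 µM in platelet-rich plasma)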. hit rate 0.22% among 300,000;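 active means mean replicate score, as percent of positive control, at or above 50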
SENP8 block-1: inhibitors of human SENP8 protease; inhibition, % at 20 µM; recombinant SENP8, Nedd8 substrate fluorescence; hit rate 0.64% among 360,000; Q96LD8; in the data active means inhibition mostly above about 40%, no sharp cut-off; inactive means mostly below about 27%
HSP90 refold inh: blocks HSP90-mediated luciferase refolding in reticulocyte lysate. Rabbit reticulocyte lysate, luciferase refolding luminescence, 3 h. inhibition, % at 5.6 µM. hit rate 0.91% among 290,000. AID 1789;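 active means inhibition above the screen-wide mean plus 3 SD, computed separately per campaign, cut at about 16% in these data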;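 further: 0% = DMSO wells and 100% = 60 µM geldanamycin wells; inhibitors lower the luminescence because luciferase stays unfolded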
SENP8 block-2: inhibitors of human SENP8 protease | Q96LD8 | purified SENP8, Z-RLRGG-aminoluciferin cleavage, luminescence | inhibition, % at 10 µM | hit rate 1.2% among 330,000; in the data active means inhibition above about 50%
SENP8 conf: confirmation of human SENP8 protease inhibitors. shares compounds with SENP7 inh. Recombinant SENP8, Z-RLRGG-aminoluciferin luminescence, 60 min. inhibition, % at 12.5 µM. hit rate 40% among 6,200. AID 488912;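 active means mean inhibition across replicates above about 50%, limit read from the data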
SENP6 confirm: human SENP6 inhibition, confirmed. inhibition, % at 12.5 µM. hit rate 58% among 6,200. shares compounds with SENP7 inh. recombinant SENP6, Z-RLRGG-aminoluciferin luminescence
SENP7 conf: confirmation of human SENP7 protease inhibitors; recombinant SENP7, Z-RLRGG-aminoluciferin luminescence, 40 min; AID 488917; hit rate 69% among 6,200; shares compounds with SENP7 inh; inhibition, % at 12.5 µM
Casp3 SENP sel: inhibits human caspase-3 in SENP selectivity test | inhibition, % at 12.5 µM | hit rate 60% among 6,200 | shares compounds with SENP7 inh | AID 488918 | purified caspase-3, Z-DEVD-aminoluciferin luminescence, 60 min;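 active means mean inhibition above about 50%, limit read from the data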;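 further: plate controls were enzyme with DMSO for no effect and wells without caspase-3 for full effect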
Target sequence (P42574 28-227 limits assumed): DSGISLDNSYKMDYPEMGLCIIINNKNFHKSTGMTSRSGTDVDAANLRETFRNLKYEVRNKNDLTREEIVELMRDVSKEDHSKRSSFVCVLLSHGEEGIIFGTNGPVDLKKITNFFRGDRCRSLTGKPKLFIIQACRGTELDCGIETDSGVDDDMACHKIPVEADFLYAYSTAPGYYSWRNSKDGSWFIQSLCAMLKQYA
Luc interf: counter-screen for SENP inhibitors: luminescence interference. shares compounds with SENP7 inh. hit rate 39% among 6,200. Pre-incubated SENP8/Z-RLRGG-aminoluciferin, luciferase luminescence interference. inhibition, % at 12.5 µM;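 active means mean inhibition above about 50% when retested at one dose, limit read from the data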;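 further: plate controls were DMSO wells with completed reaction for no effect and substrate without enzyme for full effect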
The depositor's hits bear a star; i = inactive; x = no result shown. Hits are enriched below; roughly 2.8% of the tested compounds scored in any of these assays.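 How the source made its calls, unless noted: active means mean inhibition above about 50% in the one-dose retest (limit read from the data); inactive means the rest.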

SMILES	SENP6 inh	SENP7 inh	Platelet DG rel	SENP8 block-1	HSP90 refold inh	SENP8 block-2	SENP8 conf	SENP6 confirm	SENP7 conf	Casp3 SENP sel	Luc interf
CCOc1ccc(-n2nc3cc(C)c(N)cc3n2)cc1	73.3*	13.2	-21.8	i	10.6	45.7	40.3	74.3*	94.1*	37.5	5.9
N#Cc1c(N2CCCC(O)C2)nc(N)c2c(N)nc3c(c12)CC(=O)N3C12CC3CC(CC(C3)C1)C2 (stereo unspecified)	95.7*	64.1*	-0.4	-303.4	2.5	96.7*	-21.4	4.7	-3.7	-5.9	-4.8
COc1ncnc2sc(-c3ccccc3)cc12	93.2*	98.6*	60.6*	2.8	-0.2	96.8*	96.0*	95.3*	99.9*	95.1*	91.6*
COc1ccc(C2NN=C(c3ccc(C)cc3)S2)cc1 (stereo unspecified)	x	x	-2.5	-294.7	-5.1	x	x	x	x	x	x
Oc1ccccc1-c1cc(-c2ccc(F)cc2)n[nH]1	94.2*	93.6*	6.1	5.0	-0.4	88.5*	93.6*	94.2*	100.0*	71.6*	79.9*
Cc1cc(O)c(/C=N/Nc2cccc(Cl)c2)c(=O)o1	69.9*	19.5	-1.5	-105.6	-1.4	66.2*	71.0*	71.4*	89.2*	86.7*	55.8*
CC(C)n1cnc2c(NCc3ccccc3)cc(N[C@H](C)CO)cc21	-20.3	46.9	x	-73.4	x	81.0*	85.0*	90.4*	67.8*	97.3*	-3.3
CC(=O)CSc1nc2cc3c(cc2cc1C#N)OCCO3	91.4*	97.1*	10.8	-284.1	-1.9	95.1*	83.5*	87.0*	58.1*	86.0*	26.9
COc1cccc(CN2CCN(Cc3cc4ccccc4o3)CC2CCO)c1 (stereo unspecified)	14.8	-5.5	-6.2	0.7	0.6	2.4	x	x	x	x	x
CCCc1[nH]n(-c2nc3ccccc3s2)c(=O)c1C=NCC1CCCO1 (stereo unspecified)	8.8	3.7	-2.4	10.6	5.2	8.4	x	x	x	x	x
O=C(c1ccc(Br)cc1)c1cc2ccc(O)cc2oc1=O	90.4*	50.9*	7.3	-111.5	-3.0	91.8*	91.6*	94.9*	101.1*	96.1*	94.9*
COc1ncccc1-c1nnn(-c2ccc(F)cc2)n1	72.8*	69.7*	2.2	2.2	2.7	67.0*	70.7*	75.0*	93.0*	80.9*	68.9*
Cn1c(CC(=O)NNC(=O)c2cccnc2)nc2ccccc21	-20.8	-9.1	x	10.3	x	-10.3	x	x	x	x	x
Cc1ccc(C(=O)NC2=NCCS2)cc1	1.9	4.3	6.9	x	11.6	-10.0	x	x	x	x	x
COc1ccc2cc(C(=O)NCc3ccco3)c(=Nc3ccc(C(=O)O)cc3)oc2c1	9.9	2.2	-1.2	-299.2	2.9	2.9	x	x	x	x	x
O=c1c2ccccc2oc2cc(C#CC3(O)CCCCC3)ccc12	98.1*	99.0*	18.0	11.2	x	95.5*	97.9*	98.8*	102.5*	93.9*	75.3*
O=C(Nc1ccc2nccnc2c1)c1cnccn1	-4.3	-1.0	4.1	-39.2	10.5	-20.6	x	x	x	x	x
Cc1ccc(CNC(=O)CN(C(=O)N2CCN(C)CC2)S(=O)(=O)c2ccc(C)cc2)cc1	-1.1	0.5	-0.5	5.4	x	3.0	x	x	x	x	x
Cn1c(=NC(=O)c2ccccc2[N+](=O)[O-])sc2cccc(F)c21	46.8	76.8*	0.6	23.8	-1.4	20.0	24.2	25.4	18.4	34.9	0.5
c1ccc(Nc2nc(-c3ccccc3)ns2)cc1	76.9*	83.4*	-26.4	10.1	3.6	60.5*	-5.4	52.6*	91.7*	46.6	8.2
Cc1ccc(NC2CC(C)NC(=S)N2)cc1 (stereo unspecified)	6.8	-1.6	-13.6	12.4	-3.6	8.3	x	x	x	x	x
Cc1ccc(C(=O)c2cc3ccccc3o2)cc1	76.8*	56.5*	4.6	16.6	-3.8	44.0	31.5	59.8*	86.0*	51.7*	58.8*
O=C(CSc1nc2ccccc2o1)c1ccccc1	66.9*	70.9*	-31.0	11.9	-2.5	46.1	68.3*	69.1*	84.6*	61.2*	62.2*
CC1CCN(S(=O)(=O)CCNC(=O)c2ccc(F)cc2)CC1	-12.9	3.5	21.0	11.1	x	-12.3	x	x	x	x	x
Cc1ccc2nc(-c3ccc(NC(=O)c4ccco4)cc3)[nH]c2c1	50.7*	34.7	2.4	-147.7	4.5	-2.4	11.3	10.4	64.0*	28.5	42.0
SMILES	SENP6 inh	SENP7 inh	Platelet DG rel	SENP8 block-1	HSP90 refold inh	SENP8 block-2	SENP8 conf	SENP6 confirm	SENP7 conf	Casp3 SENP sel	Luc interf
O=[N+]([O-])c1ccc(N/N=C/c2cccc(O)c2O)cc1	78.4*	38.9	10.6	-57.1	-6.2	58.5*	39.3	46.3	84.3*	37.4	67.5*
CC(=O)Nc1cccc(OCC(=O)Nc2sccc2C(N)=O)c1	68.1*	67.5*	16.7	4.0	0.7	48.2	40.2	48.4	86.3*	73.1*	28.4
O=C(Nc1ccccc1C(=O)Nc1ccccc1)c1cccs1	-8.0	8.8	4.3	2.6	-1.5	2.1	x	x	x	x	x
C[C@H](CO)N1C[C@H](C)[C@@H](CN(C)S(=O)(=O)c2ccccc2F)Oc2ncc(C#Cc3cccnc3)cc2C1=O	x	x	x	-15.3	x	x	x	x	x	x	x
Oc1ccc(Br)cc1CNc1cnc2ccccc2c1	5.9	-7.4	-7.0	-329.6	-1.8	-6.2	x	x	x	x	x
Cc1ccc(S(=O)(=O)O/N=C2/CCCc3occc32)cc1	3.2	11.1	-11.8	7.7	2.1	-4.7	x	x	x	x	x
Cc1ccc(-c2nnc(-c3ccccc3)o2)cc1	92.2*	92.7*	7.7	-7.9	5.5	82.2*	-6.7	80.5*	95.6*	86.4*	53.5*
O=Nc1[nH]c(=O)c(/C=C(\O)c2ccccc2)nc1NO	56.1*	58.0*	0.3	26.3	5.5	44.1	68.5*	63.8*	85.9*	93.2*	70.1*
CS(=O)(=O)n1c2ccccc2c(=O)n1-c1ccccc1CCl	x	x	x	13.9	x	x	x	x	x	x	x
CC(C)(C)Nc1nc2cc([N+](=O)[O-])ccc2o1	6.0	-1.6	-5.1	16.4	0.2	-2.0	x	x	x	x	x
Cc1ccc(S(=O)(=O)N2CCCCC2)cc1C(=O)NCCN1CCOCC1	3.1	-1.2	x	2.6	x	6.2	x	x	x	x	x
CN=c1scc(C)n1/N=C/c1cc(Br)c(O)c(Br)c1	-5.2	-1.9	-1.2	-97.8	1.8	-4.9	x	x	x	x	x
CC(C)O/C(=N/S(=O)(=O)c1ccc(Cl)cc1)c1ccccc1	x	x	x	12.0	x	x	x	x	x	x	x
